Test results taken from publication PMC4552634, “A New Set of Chemical Starting Points with Plasmodium falciparum Transmission-Blocking Potential for Antimalarial Drug Discovery” (PLoS ONE, 2015).
The campaign covered roughly 13,000 compounds. About 3,200 (25%) showed an effect of 50% or more. Some of the results follow.

test system: P. falciparum stage V gametocytes; design: BacTiter-Glo ATP luminescence viability of purified stage V gametocytes in 384-well plates, per cent inhibition versus DMSO; conditions: 48 h, 5 µM; inhibitor

SMILES | % Inhibition
Cc1ccccc1C1CCN(C2CCC(NC(=O)/C=C/c3cc(F)ccc3F)CC2)CC1 (stereo not drawn) [TCMDC-133510] | -90.23%
c1ccc(CN2CCc3cc4nccc(N5CCNCC5)c4cc32)cc1 [TCMDC-140118] | -20.01%
C=C[C@]1(C)C[C@@H](OC(=O)NC(=O)C2CCN(C(=O)CSc3ccccc3)CC2)[C@]2(C)[C@H](C)CC[C@]3(CCC(=O)[C@H]32)[C@@H](C)[C@@H]1O [TCMDC-139971] | 14.26%
Cc1[nH]c(C)c(-c2ccc(-c3ccccc3)nc2)c(=O)c1Br [TCMDC-136158] | 42.67%
C=CCn1c(Sc2ccc(C#N)c([N+](=O)[O-])c2)nnc1-c1cc(OC)cc(OC)c1 [TCMDC-135590] | 71.82%
CC(C)CCN=C(N)c1ccc(OCCCCCOc2ccc(C(N)=NCCC(C)C)cc2)cc1 [TCMDC-137618] | 62.8%
Cn1ncc2c3c(CCN4CCC(NCc5cc6c(cn5)OCC6)CC4)c(Cl)cnc3ccc21 [TCMDC-136024] | -18.24%
CS(=O)(=O)N(c1ccccc1)c1cc(C(=O)N[C@@H](Cc2ccccc2)[C@H](O)CNC2CC2)cc(N2CCCC2=O)c1 [TCMDC-138891] | 19.46%
CCc1cc(NCc2ccncc2)nc(Nc2ccc(F)cc2)n1 [TCMDC-134015] | 15.5%
CC1(C)N=C(N)N=C(N)N1OCCCNC(=O)c1ccc([N+](=O)[O-])cc1 [TCMDC-131666] | 6.997%
O=S1(=O)C=C(c2ccccc2)CC1 [TCMDC-125863] | -1.513%
COc1ccc(-c2ccc(CNC(=O)c3ccc(Cl)cc3)c(F)c2)cc1CN1CCCN(C)CC1 [TCMDC-133369] | -6.152%
Nc1ccnc(N2CCC(CCOc3cc(C(F)(F)F)nc4c(C(F)(F)F)cccc34)CC2)c1 [TCMDC-141364] | 15.98%
Nc1ncc(-c2ccc(NC(=O)Nc3cc(C(F)(F)F)ccc3F)cc2)c(N)n1 [TCMDC-133420] | 7.471%
COc1ccc(S(=O)(=O)N2CCCC(C)C2)cc1N1CCN(C(=O)c2ccc([N+](=O)[O-])o2)CC1 (stereo not drawn) [TCMDC-124803] | 27.68%
COc1cccc(CCc2c(CCNCCCCCCNCCc3ccccc3)ccc(OC)c2OC)c1 [TCMDC-132105] | 111.5%
O=C(c1cc(C(=O)NCc2ccc(Cl)cc2)c(=O)n(Cc2ccc(Cl)cc2)c1)c1cc(Cl)ccc1O [TCMDC-124339] | -61.86%
Cc1cccc(C(=O)Nc2ccnc(N3CCCN(Cc4cccc(O)c4)CC3)c2)c1 [TCMDC-134959] | -37.26%
